From PubChem BioAssay AID1069 (NMMLSC, 2008) come the findings set out here.

Calls of active or inactive are those of the source.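 How the source made its calls: active means high combined rank on largest and smallest cell-count-weighted shift across three tests, rank score above 45, floors 50 and 25 (some results past the limit were not filed as active); inactive means the rest.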

A short description of this assay: activators of LNCaP cell differentiation, retest, confirmation, side scatter shift, flow cytometry (AID 1069).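 Further: LNCaP human prostate cancer cells in low-serum medium with charcoal-stripped FBS; percent of cells with raised granularity gated so DMSO controls show 10%.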 To be noted: 4 d, stronger effect = higher value.

Consider `Cn1c(C(=O)NCCCN2CCN(c3cccc(Cl)c3)CC2)cc2c(=O)n(C)c3ccccc3c21`, for which the side scatter shift is 69.6% (active) (at 100 µM) and 5.45% (side scatter shift, at 10 µM).

On to `CCn1c(C(=O)NCCCN2CCc3ccccc3C2)cc2sccc21`, for which the side scatter shift runs as follows: (at 100 µM) 12.5% (inactive); (side scatter shift, at 10 µM) 14.8%.

Regarding `O=C(Cc1coc(-c2ccc(F)cc2)n1)N1CCOCC1`, the side scatter shift was 9.7% (inactive) (at 100 µM) and 2.15% (side scatter shift, at 10 µM).

As to `CCOC(=O)c1[nH]c(C)c(C(=O)N2CCc3ccccc32)c1C`, the side scatter shift (at 100 µM) is 7.7% (inactive) and the side scatter shift (side scatter shift, at 10 µM) is 15.4%.

As to `CCCCn1c2c(c3ccccc31)CCc1nonc1-2`, the side scatter shift is, setting by setting: (at 100 µM) 20.1% (inactive); (side scatter shift, at 10 µM) 2.8%.

Consider `CCN1CCN(CCNC(=O)C2CCCN(Cc3nc(-c4cccc(Cl)c4)oc3C)C2)CC1` (configuration not stated), for which the side scatter shift by setting is: (at 100 µM) 14.3% (inactive); (side scatter shift, at 10 µM) 32.2%.

On to `Cc1ccc(Oc2ccc(S(=O)(=O)N3CCOCC3)cc2C(N)=O)c(-n2nc3ccccc3n2)c1`, for which the side scatter shift runs as follows: (at 100 µM) 20% (inactive); (side scatter shift, at 10 µM) 21.3%.

`Cc1ccc2[nH]c(=O)c3cc(C(=O)N(C)Cc4ccco4)sc3c2c1`: the side scatter shift runs as follows: (at 100 µM) 4.2% (inactive); (side scatter shift, at 10 µM) 11.1%.

For `O=C(CCNC(=O)Cn1ccc2ccccc2c1=O)NCCCN1CCN(c2ccccc2F)CC1`, the side scatter shift was 35.7% (inactive) (at 100 µM) and 6.15% (side scatter shift, at 10 µM).

`Cc1ccccc1-c1nc(CN2CCC(C(=O)NCCCN3CC(C)CC(C)C3)CC2)c(C)o1` (configuration not stated): the side scatter shift was 54.5% (active) (at 100 µM) and 78.4% (side scatter shift, at 10 µM).

As for `COc1ccc2nc3oc(C(=O)NCc4cccs4)cc3cc2c1`, the side scatter shift by setting is: (at 100 µM) 3.9% (inactive); (side scatter shift, at 10 µM) 3.9%.

With `C=CCn1cc(C(=O)N2CCN(C)CC2)c(=O)c2cc(S(=O)(=O)N3CCCC3)ccc21`, the side scatter shift is 8.9% (inactive) (at 100 µM) and 1.6% (side scatter shift, at 10 µM).

As for `Cc1ccccc1-c1nc(CN2CCC(C(=O)NCc3ccco3)CC2)c(C)o1`, the side scatter shift (at 100 µM) was 41.1% (inactive) and the side scatter shift (side scatter shift, at 10 µM) was determined as 3.2%.

Consider `CN1CCN(CC(=O)Nc2ccc(Cl)cc2Cl)CC1`, for which the side scatter shift (at 100 µM) is 23.1% (inactive) and the side scatter shift (side scatter shift, at 10 µM) worked out at 6.1%.

For `Cc1ccccc1CS(=O)(=O)CCC(=O)NCCCN1CCN(c2ccccc2F)CC1`, the side scatter shift by setting is: (at 100 µM) 56.5% (active); (side scatter shift, at 10 µM) 6.05%.

Turning to `COc1cccc(-c2cc(C(=O)N3CCCc4ccccc43)no2)c1`, the side scatter shift by setting is: (at 100 µM) 22.2% (inactive); (side scatter shift, at 10 µM) 1.8%.

Consider `O=C(Nc1cccc(Cl)c1)N1CCN(Cc2ccccc2)CC1`, for which the side scatter shift (at 100 µM) is 7.1% (inactive) and the side scatter shift (side scatter shift, at 10 µM) stood at 10.2%.

For `COc1ccc(-c2noc(-c3cc(Cl)ccc3Cl)n2)cc1OC`, the side scatter shift (at 100 µM) is 49.4% (inactive) and the side scatter shift (side scatter shift, at 10 µM) was 7.6%.

On to `Cc1oc(-c2cccc(Cl)c2)nc1CN1CCCC(C(=O)NCCCN2CCOCC2)C1` (configuration not stated), for which the side scatter shift runs as follows: (at 100 µM) 27.3% (inactive); (side scatter shift, at 10 µM) 23.6%.

As to `CCCCOC(=O)CSc1nc2c(cc1C#N)C(=O)CC(C)(C)C2`, the side scatter shift was 16.3% (inactive) (at 100 µM) and 5.85% (side scatter shift, at 10 µM).

On to `CN1CCN(c2cc3c(c4c2[nH]c2ccccc24)C(=O)CC(C)(C)C3)CC1`, for which the side scatter shift (at 100 µM) is 16.1% (active) and the side scatter shift (side scatter shift, at 10 µM) was 56.2%.

Consider `COc1ccc(OC)c(N=Cc2c(O)[nH]c3ccccc23)c1`, for which the side scatter shift was 7.2% (inactive) (at 100 µM) and 6.1% (side scatter shift, at 10 µM).

On to `COc1ccccc1N1CCN(Cc2cc(Br)c(O)c3ncccc23)CC1`, for which the side scatter shift is 35.3% (inactive) (at 100 µM) and 17.4% (side scatter shift, at 10 µM).

`CCc1ccc(-c2nc(CN3CCC(C(=O)NCCN(CC)c4ccccc4)CC3)c(C)o2)cc1`: the side scatter shift by setting is: (at 100 µM) 50% (inactive); (side scatter shift, at 10 µM) 24.1%.

On to `CCCOc1ccc2nc(NC(=O)OC)[nH]c2c1`, for which the side scatter shift by setting is: (at 100 µM) 8.3% (inactive); (side scatter shift, at 10 µM) 2.95%.

As for `COc1ccc(CC(=O)Nc2ccc(-c3nnc(-c4ccc(C)cc4)o3)cc2)cc1`, the side scatter shift runs as follows: (at 100 µM) 33.3% (inactive); (side scatter shift, at 10 µM) 6.65%.

As for `Cc1ccc2c(c1)NC(=O)C(CC(=O)NCCCN1CCN(c3cc(C)ccc3C)CC1)O2` (configuration not stated), the side scatter shift (at 100 µM) was 30.1% (inactive) and the side scatter shift (side scatter shift, at 10 µM) was determined as 2.95%.

Take `Cc1ccc(C)c(N2CCN(CCCNC(=O)Cn3cc4c(n3)CCCCC4)CC2)c1`: the side scatter shift was 0% (inactive) (at 100 µM) and 7.55% (side scatter shift, at 10 µM).

With `CCOC(=O)N1CCC(=C2c3ccc(Cl)cc3CCc3cccnc32)CC1`, the side scatter shift runs as follows: (at 100 µM) 28.6% (inactive); (side scatter shift, at 10 µM) 6.25%.

Consider `Cc1ccc(Cn2c(C(=O)NCCCN3CCOCC3)cc3sccc32)cc1`, for which the side scatter shift runs as follows: (at 100 µM) 20.1% (inactive); (side scatter shift, at 10 µM) 10.8%.

Regarding `Cn1c(C(=O)NCCN2CCN(c3ccccc3F)CC2)cc2c(=O)n(C)c3ccccc3c21`, the side scatter shift reads like this: (at 100 µM) 50% (inactive); (side scatter shift, at 10 µM) 7.7%.

On to `Cc1cc(N2CCN(C)CC2)nc2ccc(NC(=O)c3ccc(Br)o3)cc12`, for which the side scatter shift runs as follows: (at 100 µM) 0% (active); (side scatter shift, at 10 µM) 56.4%.

Regarding `CCOc1cccc2cc(-c3cn4cc(C)ccc4n3)c(=O)oc12`, the side scatter shift (at 100 µM) is 43.1% (active) and the side scatter shift (side scatter shift, at 10 µM) stood at 2.1%.

In the case of `Cc1oc(-c2cccc(Cl)c2)nc1CN1CCC(C(=O)NCc2cccnc2)CC1`, the side scatter shift runs as follows: (at 100 µM) 28.9% (inactive); (side scatter shift, at 10 µM) 8.3%.

For `Cc1cc(N2C(=O)C3C4C=CC(C4)C3C2=O)ccc1Br` (configuration not stated), the side scatter shift by setting is: (at 100 µM) 9.6% (inactive); (side scatter shift, at 10 µM) 16.5%.

On to `Oc1c(CN2CCCCC2)cc(COCc2ccccc2)c2cccnc12`, for which the side scatter shift was 5.7% (active) (at 100 µM) and 51.2% (side scatter shift, at 10 µM).

As to `CCn1c(SCC(=O)Nc2ccccc2F)nc2c(c1=O)SC(C)C2` (configuration not stated), the side scatter shift by setting is: (at 100 µM) 8% (inactive); (side scatter shift, at 10 µM) 0.85%.

`O=C(NCCCN1CCN(c2ccccc2F)CC1)C1CCN(S(=O)(=O)N2CCOCC2)CC1`: the side scatter shift by setting is: (at 100 µM) 19.9% (inactive); (side scatter shift, at 10 µM) 7.2%.

Turning to `Cc1cc(NC(=O)c2noc3c2CCc2ccccc2-3)n(-c2ccccc2)n1`, the side scatter shift runs as follows: (at 100 µM) 21.9% (inactive); (side scatter shift, at 10 µM) 12.4%.

On to `O=C(CCn1c(=O)oc2ccccc21)NCCCN1CCN(c2ccc(F)cc2)CC1`, for which the side scatter shift is 25.4% (inactive) (at 100 µM) and 4.25% (side scatter shift, at 10 µM).

On to `O=C(NCCCN1CCN(c2cccc(Cl)c2)CC1)C1CCC(=O)N1Cc1ccccc1Cl` (configuration not stated), for which the side scatter shift was 33.3% (inactive) (at 100 µM) and 11.4% (side scatter shift, at 10 µM).
